Assay outcomes as filed in PubChem BioAssay.
An excerpt weighted towards active compounds, which were near 2% of everything screened.
Neddylation inh = cullin neddylation inhibition; P61081+Q13564; TR-FRET cullin neddylation, biochemical; AID 651699; inhibition, % at 25 µM; 0.58% of 360,000 active; in the data active means inhibition above about 36%
Target sequence (P61081 whole entry, looked up): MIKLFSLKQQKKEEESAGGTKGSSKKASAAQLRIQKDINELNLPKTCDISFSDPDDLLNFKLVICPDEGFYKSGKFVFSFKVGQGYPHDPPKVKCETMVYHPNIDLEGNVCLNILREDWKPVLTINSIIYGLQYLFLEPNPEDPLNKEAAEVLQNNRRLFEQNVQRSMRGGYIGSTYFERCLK
Target sequence (Q13564 whole entry, looked up): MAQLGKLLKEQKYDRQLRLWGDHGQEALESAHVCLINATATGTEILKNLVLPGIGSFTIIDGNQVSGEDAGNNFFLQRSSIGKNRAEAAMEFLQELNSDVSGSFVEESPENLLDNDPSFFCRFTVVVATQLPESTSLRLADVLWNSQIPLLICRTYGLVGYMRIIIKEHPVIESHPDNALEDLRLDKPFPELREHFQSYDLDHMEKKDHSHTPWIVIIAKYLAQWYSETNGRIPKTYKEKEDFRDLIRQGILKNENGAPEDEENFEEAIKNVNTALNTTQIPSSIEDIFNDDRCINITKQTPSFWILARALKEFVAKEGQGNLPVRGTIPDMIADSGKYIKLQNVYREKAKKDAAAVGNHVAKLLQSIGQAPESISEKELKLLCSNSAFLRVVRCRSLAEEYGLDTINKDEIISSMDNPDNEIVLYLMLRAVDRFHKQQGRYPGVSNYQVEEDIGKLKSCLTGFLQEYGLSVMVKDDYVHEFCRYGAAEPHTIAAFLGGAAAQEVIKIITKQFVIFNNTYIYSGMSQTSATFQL
GC-B act = GC-B (human) receptor activation. P20594. HEK293-GC-B cells, CNP EC30, cGMP TR-FRET; 0% at EC30 CNP, 100% saturating CNP. activation, % at 10 µM. 0.11% of 370,000 active;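 active means activation at 10 µM reaching about 35% in either raw or pattern-adjusted values, limit read from the data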
GC-A act = GC-A (human) enzyme activation; P16066; HEK293 GC-A cells, cGMP TR-FRET, EC30 ANP; 0% at EC30 ANP, 100% saturating ANP; activation, % at 10 µM; 0.14% of 370,000 active; in the data active means activation above about 40%
APOBEC3G inh = blocks human APOBEC3G single-stranded DNA deamination; recombinant A3G, ssDNA deamination FAM/TAMRA fluorescence; inhibition, % at 20 µM; 0.28% of 330,000 active; AID 493012;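 active means inhibition of at least 40% at 20 µM, with no more than 30% in the related APOBEC3A deaminase screen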;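 further: plate controls were DMSO wells with A3G for no effect and wells lacking A3G enzyme for full effect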
APOBEC3A inh = inhibitors of human APOBEC3A DNA deaminase | P31941 | recombinant A3A, FAM/TAMRA ssDNA deamination fluorescence | inhibition, % at 20 µM | 0.41% of 330,000 active | AID 493011;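 active means at least 40% inhibition at 20 µM here, with at most 30% in a related deaminase screen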;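 further: plate controls were A3A with DMSO for no effect and wells lacking A3A enzyme for full effect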
PfGluPho inh = PfG6PD (Plasmodium falciparum) enzyme inhibition. PfGluPho enzyme, NADPH resazurin-diaphorase fluorescence. inhibition, % at 20 µM. 0.78% of 350,000 active;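 active means inhibition reaching at least a set limit at 20 µM in the primary screen, cut at about 59% in these data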;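 further: 0% = DMSO wells with substrate and 100% = DMSO wells lacking glucose-6-phosphate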
A3G conf = APOBEC3G (human) deaminase inhibition, confirmed. shares compounds with APOBEC3G inh. recombinant A3G ssDNA deaminase, UDG/FAM-TAMRA fluorescence. inhibition, % at 20 µM. 72% of 890 active. AID 493152;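 active means inhibition reaching a set limit in any replicate at 20 µM, the limit being 80% of the first screen's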
UDG ctr A3G = counter-screen for APOBEC3G inhibitors: E. coli UDG; shares compounds with APOBEC3G inh; UDG counterscreen, FAM/TAMRA oligo fluorescence; inhibition, % at 20 µM; 710 tested, under 10 active; AID 504715;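 active means compounds giving 40% or more inhibition at 20 µM in any one of the three replicates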;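 further: plate controls were DMSO wells with UDG and oligo for no effect and DMSO wells lacking both for full effect; inhibitors lower the FAM signal released by uracil excision and alkaline cleavage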
The depositor's hits bear a star; . = no result given.

SMILES	Neddylation inh	GC-B act	GC-A act	APOBEC3G inh	APOBEC3A inh	PfGluPho inh	A3G conf	UDG ctr A3G
COC(=O)/C=C1\SC(N2CCOCC2)=C(c2ccc(OC)cc2)C1=O	-2	5	1	55*	4	28	20*	-3
NNC(=O)Nc1cccc(C(F)(F)F)c1	-10	1	3	57*	3	-6	-2	.
CC(=C/c1ccccc1)/C=N/n1c(-c2ccncc2)n[nH]c1=S	-24	-2	2	61*	-2	10	94*	2
Cc1ccc(/C=N/n2c(-c3ccco3)n[nH]c2=S)cc1	4	3	2	40*	-4	6	66*	-1
Nc1ccccc1Sc1nc2ccccc2[nH]1	2	2	1	57*	0	62*	2	.
CCCCCCCCN1C(=O)[C@@H](CC(=O)NCc2ccc(OC)c(OC)c2)C[C@@]2(C(=O)OC)C1=C[C@H](COCc1ccccc1)O[C@@H]2C	.	5	3	.	.	.	.	.
CCn1c(-c2cccc(Br)c2)n[nH]c1=S	10	1	0	47*	1	24	63*	3
CC(C)Cn1c(-c2cccc(S(=O)(=O)N3CCOCC3)c2)n[nH]c1=S	7	0	4	44*	-1	39	69*	1
O=C(C1CCN(c2ncnc3c2nc2n3CCCCC2)CC1)N1CCN(c2ccccc2F)CC1	1	0	4	46*	4	-4	1	.
Cc1ccc(NC(=O)CSc2nc3[nH]ncc3c(=O)[nH]2)cc1	12	3	2	52*	2	-17	2	.
CCOC(=O)N1CCN(c2ccnc3cc(Cl)ccc23)CC1	25	-2	-4	58*	-1	5	-59	-3
NC(=O)C1CCN(c2nc(-c3ccc(OCc4ccccc4)cc3)cs2)CC1	.	-2	10	.	.	.	.	.
S=c1[nH]nc(-c2ccco2)n1/N=C/c1ccc(Cl)c(Cl)c1	-10	-5	1	44*	-5	22	-1	-2
COc1cc(CNCCNC(=O)c2nonc2N)ccc1OCc1ccc(Cl)cc1	-7	-12	-23	79*	-7	15	-2	-6
O=S(=O)(c1ccccc1)N(F)S(=O)(=O)c1ccccc1	-4	-8	5	46*	1	-1	53*	-2
Nc1ccc(C2=Nc3cccc4cccc(c34)N2)cc1	-11	2	-3	.	.	18	.	.
COc1ccccc1-c1nn2c(C3COc4ccccc4O3)nnc2s1 (configuration not stated)	-35	-10	9	51*	-2	50	3	4
COC(=O)C(C)Sc1n[nH]c(=S)s1 (configuration not stated)	-5	8	2	84*	-3	19	84*	6
CCn1c(-c2ccc([N+](=O)[O-])cc2)n[nH]c1=S	-38	1	-1	46*	-2	18	73*	4
COc1ccc2ccccc2c1C=NNC(=O)c1cc(-c2ccc(C)c(C)c2)n[nH]1	.	11	-5	.	.	.	.	.
FC(F)(F)c1ccccc1Cc1c(-c2ccco2)nc2c3ccccc3ccn12	.	15	9	.	.	.	.	.
O=C(O)/C=C/c1ccc([N+](=O)[O-])o1	-19	-5	-2	2	24	-4	.	.
CC(C)N1CCCCC(NC(=O)c2ccc(F)cc2)C1=O (configuration not stated)	.	2	4	.	.	.	.	.
O=S(=O)(Nc1cccc2cccnc12)c1ccc(S(=O)(=O)N2CCCC2)cc1	19	4	3	4	1	-17	.	.
Cc1ccc(NC(=O)OC2CC3CC2[C@H]2CCCCN2[C@H]3Cc2ccccc2)cc1 (some centres not stated)	.	1	-5	.	.	.	.	.
SMILES	Neddylation inh	GC-B act	GC-A act	APOBEC3G inh	APOBEC3A inh	PfGluPho inh	A3G conf	UDG ctr A3G
c1ccc(CCc2nn3c(Cc4ccccc4)nnc3s2)cc1	-4	-1	5	53*	2	49	59*	.
CCOC(=O)[C@]12CCCC=C1N(Cc1ccc(OC)cc1)C(=O)[C@@H]2CC(=O)N1CCN(C(=O)c2ccco2)CC1	.	2	3	.	.	.	.	.
Nc1nc(-c2ccc3c(c2)OCCO3)cs1	-3	-1	14	-2	-4	-10	.	.
CCn1cc(C(=O)NCC(OC)OC)c(=O)c2cc(S(=O)(=O)N3CCC(C)CC3)ccc21	10	0	5	59*	-2	0	-2	-2
Cc1ccc(CN(Cc2ccccc2)C(=S)NCC(=O)NCc2cccnc2)o1	6	-1	-1	45*	-4	17	7	3
Fc1cccc(-c2n[nH]c(=S)n2-c2ccccc2)c1	-2	6	14	41*	-4	11	86*	-2
Cc1ccsc1/C=N/n1c(-c2ccco2)n[nH]c1=S	-16	1	1	42*	0	31	77*	-3
S=C(Nc1ccc(Cl)c(Cl)c1)Nc1nnc(-c2ccncc2)s1	.	6	18	.	.	.	.	.
Cc1c(NC(=O)NC(=O)c2ccc(F)cc2)c(=O)n(-c2ccccc2)n1C	-3	-1	-3	-2	-4	-18	.	.
Cc1ccc(N2C(=O)c3ccccc3C2=O)cc1	-7	-1	1	-6	-4	4	.	.
CC(C)OC(=O)c1ccc2nc3ccccc3nc2c1	-40	-5	2	64*	-1	10	-2	2
COc1ccc(S(=O)(=O)N(Cc2ccccc2)c2ccccc2C(=O)Nc2ccccc2C(=O)NCc2ccco2)cc1	19	4	-6	-1	4	-3	.	.
CCc1ccc(/C=C(\Cl)c2nc3cc(Cl)ccc3c(=O)[nH]2)cc1	23	1	-2	-6	3	-5	.	.
Nc1[nH]c(C(=O)c2ccccc2)c(-c2ccc3ccccc3c2)c1C(=O)NCc1ccc(F)cc1	.	7	-4	.	.	.	.	.
C=CCN1[C@@H](Cc2ccccc2)COc2cccc(F)c2S1(=O)=O	.	1	0	.	.	.	.	.
CCN1CCN(c2ccc(S(=O)(=O)N3CCCCC3)cc2NC(=O)c2cccc(OC(F)F)c2)CC1	14	2	0	3	39	6	.	.
